Assay results: ChEMBL document CHEMBL2218924, “A broad activity screen in support of a chemogenomic map for kinase signalling research and drug discovery” (Biochem J, 2013)

How the values were obtained:
[1] = target: T1, Tyrosine-protein kinase ZAP-70 (Homo sapiens) (UniProt P43403); conditions: at 10 µM
T1 sequence (whole entry): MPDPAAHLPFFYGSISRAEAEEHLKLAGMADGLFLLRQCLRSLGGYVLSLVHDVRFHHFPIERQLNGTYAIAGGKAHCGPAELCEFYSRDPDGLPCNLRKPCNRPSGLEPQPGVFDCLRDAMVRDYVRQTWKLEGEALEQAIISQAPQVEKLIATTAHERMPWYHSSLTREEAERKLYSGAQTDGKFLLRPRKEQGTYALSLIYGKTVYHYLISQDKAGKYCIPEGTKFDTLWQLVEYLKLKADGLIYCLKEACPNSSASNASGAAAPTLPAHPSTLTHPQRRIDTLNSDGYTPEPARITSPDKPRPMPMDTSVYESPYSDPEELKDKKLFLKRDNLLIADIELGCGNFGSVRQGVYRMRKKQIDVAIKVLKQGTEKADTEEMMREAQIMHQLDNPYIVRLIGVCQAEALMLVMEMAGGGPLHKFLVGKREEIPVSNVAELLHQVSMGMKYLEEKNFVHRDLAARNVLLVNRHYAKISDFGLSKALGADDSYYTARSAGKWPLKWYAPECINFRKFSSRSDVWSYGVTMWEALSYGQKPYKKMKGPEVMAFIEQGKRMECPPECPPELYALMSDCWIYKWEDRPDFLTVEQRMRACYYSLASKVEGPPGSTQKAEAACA

[2] = target: T2, Serine/threonine-protein kinase ULK3 (Homo sapiens) (UniProt Q6PHR2); conditions: at 1 µM
T2 sequence (whole entry): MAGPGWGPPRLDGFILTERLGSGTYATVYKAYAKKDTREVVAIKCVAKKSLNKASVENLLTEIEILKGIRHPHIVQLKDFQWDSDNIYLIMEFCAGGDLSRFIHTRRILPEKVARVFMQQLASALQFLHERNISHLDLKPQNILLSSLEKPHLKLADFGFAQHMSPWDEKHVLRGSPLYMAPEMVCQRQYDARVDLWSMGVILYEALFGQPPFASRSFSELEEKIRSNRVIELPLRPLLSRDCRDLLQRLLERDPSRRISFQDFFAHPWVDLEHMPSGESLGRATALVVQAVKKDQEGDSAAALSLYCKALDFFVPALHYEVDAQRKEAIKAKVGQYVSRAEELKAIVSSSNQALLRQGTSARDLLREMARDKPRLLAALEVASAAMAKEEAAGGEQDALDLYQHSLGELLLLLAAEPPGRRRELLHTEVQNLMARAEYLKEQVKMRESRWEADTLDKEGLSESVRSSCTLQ

[3] = target: T2, Serine/threonine-protein kinase ULK3 (Homo sapiens); conditions: at 10 µM
[4] = target: Serine/threonine-protein kinase WNK2 (Homo sapiens) (UniProt Q9Y3S1); conditions: at 1 µM
[5] = target: Serine/threonine-protein kinase WNK2 (Homo sapiens) (UniProt Q9Y3S1); conditions: at 10 µM
[6] = target: Serine/threonine-protein kinase WNK3 (Homo sapiens) (UniProt Q9BYP7); conditions: at 1 µM
Serine/threonine-protein kinase WNK3 (Homo sapiens), sequence (Q9BYP7 whole entry): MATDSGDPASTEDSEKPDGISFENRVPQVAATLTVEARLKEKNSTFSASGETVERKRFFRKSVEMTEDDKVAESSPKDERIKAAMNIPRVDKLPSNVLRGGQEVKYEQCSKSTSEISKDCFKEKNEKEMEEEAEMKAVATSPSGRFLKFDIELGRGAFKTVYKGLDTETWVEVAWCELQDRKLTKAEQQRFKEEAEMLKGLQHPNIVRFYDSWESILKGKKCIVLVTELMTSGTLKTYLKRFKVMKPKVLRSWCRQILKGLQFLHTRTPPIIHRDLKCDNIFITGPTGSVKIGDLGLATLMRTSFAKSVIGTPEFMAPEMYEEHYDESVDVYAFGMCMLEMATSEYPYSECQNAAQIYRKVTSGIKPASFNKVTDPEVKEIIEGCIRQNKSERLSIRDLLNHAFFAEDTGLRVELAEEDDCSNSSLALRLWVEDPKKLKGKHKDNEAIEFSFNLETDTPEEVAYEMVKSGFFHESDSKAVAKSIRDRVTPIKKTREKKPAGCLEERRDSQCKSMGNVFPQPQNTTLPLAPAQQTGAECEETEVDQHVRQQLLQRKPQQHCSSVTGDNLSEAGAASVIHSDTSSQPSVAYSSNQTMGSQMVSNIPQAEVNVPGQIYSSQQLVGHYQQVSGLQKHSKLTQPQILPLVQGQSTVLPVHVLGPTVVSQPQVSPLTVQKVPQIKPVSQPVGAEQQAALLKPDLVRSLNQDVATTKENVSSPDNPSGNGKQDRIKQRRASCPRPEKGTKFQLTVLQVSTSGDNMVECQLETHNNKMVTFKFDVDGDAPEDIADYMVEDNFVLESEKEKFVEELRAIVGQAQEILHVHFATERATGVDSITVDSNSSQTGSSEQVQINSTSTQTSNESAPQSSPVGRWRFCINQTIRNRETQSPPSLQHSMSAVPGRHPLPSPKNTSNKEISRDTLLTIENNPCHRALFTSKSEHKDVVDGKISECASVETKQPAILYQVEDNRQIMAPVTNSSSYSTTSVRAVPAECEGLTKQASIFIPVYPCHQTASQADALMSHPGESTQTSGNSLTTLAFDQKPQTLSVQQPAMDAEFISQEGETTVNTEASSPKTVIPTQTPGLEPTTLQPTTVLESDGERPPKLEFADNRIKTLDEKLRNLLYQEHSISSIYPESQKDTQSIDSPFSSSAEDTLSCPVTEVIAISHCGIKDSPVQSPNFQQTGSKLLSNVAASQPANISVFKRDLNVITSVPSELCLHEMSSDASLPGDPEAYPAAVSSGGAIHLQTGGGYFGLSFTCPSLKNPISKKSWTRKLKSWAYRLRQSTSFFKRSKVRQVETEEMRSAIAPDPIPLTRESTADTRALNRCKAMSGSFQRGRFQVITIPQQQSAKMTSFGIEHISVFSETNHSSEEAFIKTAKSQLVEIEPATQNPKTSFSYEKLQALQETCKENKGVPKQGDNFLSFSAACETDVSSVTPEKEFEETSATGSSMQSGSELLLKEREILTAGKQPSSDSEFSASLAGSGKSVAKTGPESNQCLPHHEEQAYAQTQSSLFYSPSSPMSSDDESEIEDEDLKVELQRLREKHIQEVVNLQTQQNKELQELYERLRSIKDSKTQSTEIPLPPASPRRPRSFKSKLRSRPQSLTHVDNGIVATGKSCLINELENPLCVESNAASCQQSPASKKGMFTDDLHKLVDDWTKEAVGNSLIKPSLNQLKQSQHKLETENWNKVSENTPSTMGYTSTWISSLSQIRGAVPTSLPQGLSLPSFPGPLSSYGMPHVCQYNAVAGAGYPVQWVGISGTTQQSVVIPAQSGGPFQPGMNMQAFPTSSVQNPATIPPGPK

[7] = target: Serine/threonine-protein kinase WNK3 (Homo sapiens) (UniProt Q9BYP7); conditions: at 10 µM
[8] = target: T1, Tyrosine-protein kinase ZAP-70 (Homo sapiens); conditions: at 1 µM
[9] = target: Death-associated protein kinase 3 (Homo sapiens) (UniProt O43293); conditions: at 1 µM
Death-associated protein kinase 3 (Homo sapiens), sequence (O43293 whole entry, looked up): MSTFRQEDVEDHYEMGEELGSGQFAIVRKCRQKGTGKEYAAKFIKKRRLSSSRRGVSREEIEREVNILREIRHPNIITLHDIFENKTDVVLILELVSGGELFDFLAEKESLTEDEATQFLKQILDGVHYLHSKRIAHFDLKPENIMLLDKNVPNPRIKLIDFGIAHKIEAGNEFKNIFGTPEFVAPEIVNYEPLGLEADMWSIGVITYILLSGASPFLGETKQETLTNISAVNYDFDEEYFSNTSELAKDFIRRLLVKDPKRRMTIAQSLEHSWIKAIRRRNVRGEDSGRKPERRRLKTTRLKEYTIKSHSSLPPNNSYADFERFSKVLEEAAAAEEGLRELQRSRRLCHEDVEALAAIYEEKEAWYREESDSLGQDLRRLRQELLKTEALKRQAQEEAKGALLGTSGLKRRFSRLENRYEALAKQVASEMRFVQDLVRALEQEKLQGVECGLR

[10] = target: Death-associated protein kinase 3 (Homo sapiens) (UniProt O43293); conditions: at 10 µM
[11] = target: RAF proto-oncogene serine/threonine-protein kinase (Homo sapiens) (UniProt P04049); conditions: at 1 µM
RAF proto-oncogene serine/threonine-protein kinase (Homo sapiens), sequence (P04049 whole entry): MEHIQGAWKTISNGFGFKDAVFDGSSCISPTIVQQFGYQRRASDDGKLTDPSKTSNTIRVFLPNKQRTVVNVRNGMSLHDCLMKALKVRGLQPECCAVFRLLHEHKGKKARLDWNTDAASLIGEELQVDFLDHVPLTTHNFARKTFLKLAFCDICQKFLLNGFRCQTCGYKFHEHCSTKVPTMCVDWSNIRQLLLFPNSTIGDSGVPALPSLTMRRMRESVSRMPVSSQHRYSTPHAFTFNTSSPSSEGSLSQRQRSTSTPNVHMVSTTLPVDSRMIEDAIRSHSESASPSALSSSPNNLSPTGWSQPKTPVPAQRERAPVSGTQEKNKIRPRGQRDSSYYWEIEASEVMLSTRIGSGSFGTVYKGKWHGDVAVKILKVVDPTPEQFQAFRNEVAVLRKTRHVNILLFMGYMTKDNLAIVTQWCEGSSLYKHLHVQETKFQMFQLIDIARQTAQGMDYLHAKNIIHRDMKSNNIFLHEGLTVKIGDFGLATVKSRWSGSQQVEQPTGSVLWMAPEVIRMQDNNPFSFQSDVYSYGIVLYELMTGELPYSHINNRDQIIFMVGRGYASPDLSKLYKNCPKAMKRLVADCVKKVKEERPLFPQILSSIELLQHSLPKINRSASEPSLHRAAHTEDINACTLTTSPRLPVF

[12] = target: RAF proto-oncogene serine/threonine-protein kinase (Homo sapiens) (UniProt P04049); conditions: at 10 µM
[13] = target: T3, Serine/threonine-protein kinase ULK2 (Homo sapiens) (UniProt Q8IYT8); conditions: at 1 µM
T3 sequence (whole entry): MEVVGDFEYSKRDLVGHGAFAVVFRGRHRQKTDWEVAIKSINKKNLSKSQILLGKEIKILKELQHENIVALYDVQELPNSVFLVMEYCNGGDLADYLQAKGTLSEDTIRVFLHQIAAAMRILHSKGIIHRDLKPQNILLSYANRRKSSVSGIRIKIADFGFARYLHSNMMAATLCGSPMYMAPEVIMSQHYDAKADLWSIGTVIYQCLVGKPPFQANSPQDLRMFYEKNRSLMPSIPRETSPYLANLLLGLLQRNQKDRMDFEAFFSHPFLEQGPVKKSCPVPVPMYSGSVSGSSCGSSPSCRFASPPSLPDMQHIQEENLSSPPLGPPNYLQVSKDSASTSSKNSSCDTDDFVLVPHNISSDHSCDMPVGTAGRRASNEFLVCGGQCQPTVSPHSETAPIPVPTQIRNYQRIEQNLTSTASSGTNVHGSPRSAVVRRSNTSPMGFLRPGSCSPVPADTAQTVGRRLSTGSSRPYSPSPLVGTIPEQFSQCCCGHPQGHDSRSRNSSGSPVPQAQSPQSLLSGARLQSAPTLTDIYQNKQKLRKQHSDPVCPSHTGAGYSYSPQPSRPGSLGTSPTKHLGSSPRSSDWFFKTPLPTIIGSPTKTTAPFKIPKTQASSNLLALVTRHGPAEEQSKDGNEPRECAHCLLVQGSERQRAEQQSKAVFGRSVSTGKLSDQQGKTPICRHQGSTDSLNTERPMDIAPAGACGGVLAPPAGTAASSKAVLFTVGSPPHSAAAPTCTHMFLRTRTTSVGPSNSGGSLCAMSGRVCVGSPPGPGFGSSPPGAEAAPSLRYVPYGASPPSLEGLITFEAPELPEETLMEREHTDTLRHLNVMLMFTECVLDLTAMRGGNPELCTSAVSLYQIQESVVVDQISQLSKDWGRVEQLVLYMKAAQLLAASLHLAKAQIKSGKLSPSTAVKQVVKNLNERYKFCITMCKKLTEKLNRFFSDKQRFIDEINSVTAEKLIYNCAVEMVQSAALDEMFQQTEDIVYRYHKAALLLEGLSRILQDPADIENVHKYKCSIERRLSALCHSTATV

[14] = target: T3, Serine/threonine-protein kinase ULK2 (Homo sapiens); conditions: at 10 µM
[15] = target: Serine/threonine-protein kinase VRK2 (Homo sapiens) (UniProt Q86Y07); conditions: at 1 µM
Serine/threonine-protein kinase VRK2 (Homo sapiens), sequence (Q86Y07 whole entry): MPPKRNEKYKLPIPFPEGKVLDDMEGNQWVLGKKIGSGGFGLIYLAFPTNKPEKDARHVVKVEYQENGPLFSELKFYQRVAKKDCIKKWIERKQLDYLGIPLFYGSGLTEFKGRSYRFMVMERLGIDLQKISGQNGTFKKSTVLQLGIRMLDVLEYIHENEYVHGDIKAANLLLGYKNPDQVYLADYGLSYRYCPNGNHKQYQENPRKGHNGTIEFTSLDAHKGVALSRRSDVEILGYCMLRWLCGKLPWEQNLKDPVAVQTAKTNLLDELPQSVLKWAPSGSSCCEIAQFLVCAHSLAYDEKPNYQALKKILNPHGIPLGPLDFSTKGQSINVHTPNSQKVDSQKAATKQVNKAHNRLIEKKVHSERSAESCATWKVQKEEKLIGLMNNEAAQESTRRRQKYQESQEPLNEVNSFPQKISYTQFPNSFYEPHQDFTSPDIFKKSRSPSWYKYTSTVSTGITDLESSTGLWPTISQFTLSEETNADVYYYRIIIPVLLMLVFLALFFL

[16] = target: Serine/threonine-protein kinase VRK2 (Homo sapiens) (UniProt Q86Y07); conditions: at 10 µM
[17] = target: Tyrosine-protein kinase Yes (Homo sapiens) (UniProt P07947); conditions: at 1 µM
Tyrosine-protein kinase Yes (Homo sapiens), sequence (P07947 2-543 limits assumed): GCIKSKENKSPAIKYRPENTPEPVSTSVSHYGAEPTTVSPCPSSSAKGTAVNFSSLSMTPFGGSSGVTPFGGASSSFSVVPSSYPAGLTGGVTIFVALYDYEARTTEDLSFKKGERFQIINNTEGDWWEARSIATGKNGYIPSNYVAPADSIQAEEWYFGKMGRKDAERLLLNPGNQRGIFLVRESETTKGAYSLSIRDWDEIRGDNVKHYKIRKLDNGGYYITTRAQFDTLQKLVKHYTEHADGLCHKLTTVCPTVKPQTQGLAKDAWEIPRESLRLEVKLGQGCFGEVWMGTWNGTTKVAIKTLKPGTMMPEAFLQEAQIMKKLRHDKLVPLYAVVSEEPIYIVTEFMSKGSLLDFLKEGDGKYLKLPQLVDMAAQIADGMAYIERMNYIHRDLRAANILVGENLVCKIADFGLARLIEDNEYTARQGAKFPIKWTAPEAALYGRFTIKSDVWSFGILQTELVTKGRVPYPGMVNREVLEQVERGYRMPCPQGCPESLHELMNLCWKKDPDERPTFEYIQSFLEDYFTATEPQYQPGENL

[18] = target: Tyrosine-protein kinase Yes (Homo sapiens) (UniProt P07947); conditions: at 10 µM
[19] = target: Mast/stem cell growth factor receptor Kit (Homo sapiens) (UniProt P10721); conditions: at 10 µM
Mast/stem cell growth factor receptor Kit (Homo sapiens), sequence (P10721 whole entry): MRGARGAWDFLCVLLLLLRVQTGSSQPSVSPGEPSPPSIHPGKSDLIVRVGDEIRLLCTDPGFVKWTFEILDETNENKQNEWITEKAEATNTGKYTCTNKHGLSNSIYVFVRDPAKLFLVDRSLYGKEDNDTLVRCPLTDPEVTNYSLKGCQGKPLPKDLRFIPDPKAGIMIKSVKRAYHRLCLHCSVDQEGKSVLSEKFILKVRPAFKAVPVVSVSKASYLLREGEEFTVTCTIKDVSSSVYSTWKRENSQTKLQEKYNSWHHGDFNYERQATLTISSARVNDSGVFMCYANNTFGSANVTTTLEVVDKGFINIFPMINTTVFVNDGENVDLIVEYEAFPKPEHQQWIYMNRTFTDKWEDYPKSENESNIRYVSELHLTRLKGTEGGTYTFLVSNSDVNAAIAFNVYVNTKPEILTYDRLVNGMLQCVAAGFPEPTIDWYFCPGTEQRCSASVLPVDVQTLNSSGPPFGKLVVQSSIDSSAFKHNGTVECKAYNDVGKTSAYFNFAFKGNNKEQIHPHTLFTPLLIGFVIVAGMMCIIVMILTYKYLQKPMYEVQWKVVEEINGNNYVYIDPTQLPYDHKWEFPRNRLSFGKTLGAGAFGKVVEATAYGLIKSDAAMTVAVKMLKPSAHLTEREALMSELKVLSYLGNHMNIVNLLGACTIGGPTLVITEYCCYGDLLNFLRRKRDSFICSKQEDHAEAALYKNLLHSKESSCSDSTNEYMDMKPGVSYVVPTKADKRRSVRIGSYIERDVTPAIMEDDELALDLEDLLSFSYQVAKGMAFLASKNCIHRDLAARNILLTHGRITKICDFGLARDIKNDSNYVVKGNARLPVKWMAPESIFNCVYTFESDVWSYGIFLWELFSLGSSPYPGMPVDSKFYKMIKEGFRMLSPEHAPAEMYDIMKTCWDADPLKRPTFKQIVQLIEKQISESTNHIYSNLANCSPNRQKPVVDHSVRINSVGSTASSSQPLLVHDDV

[20] = target: Mast/stem cell growth factor receptor Kit (Homo sapiens) (UniProt P10721); conditions: at 1 µM

COc1cc2ncnc(Nc3cccc(Cl)c3)c2cc1OC
residual activity [1]: 125%

O=C1NC(=O)c2c1c1c3ccccc3n3c1c1c2c2ccccc2n1C1CCC3O1
residual activity [2]: 58% | residual activity [3]: 58% | residual activity [4]: 100% (inactive) | residual activity [5]: 99% | residual activity [6]: 94% (inactive) | residual activity [7]: 90% | residual activity [8]: 132% | residual activity [1]: 125% | residual activity [9]: 80% | residual activity [10]: 78% | residual activity [11]: 77% | residual activity [12]: 98%

CC(C)(C)n1nc(Cc2cccc3ccccc23)c2c(N)ncnc21
residual activity [1]: 110%

CCn1cnc2c(Nc3cccc(Cl)c3)nc(N[C@@H]3CCCC[C@@H]3N)nc21
residual activity [13]: 54% | residual activity [14]: 15% | residual activity [2]: 40% | residual activity [3]: 8% | residual activity [15]: 94% (inactive) | residual activity [16]: 48% | residual activity [4]: 88% (inactive) | residual activity [5]: 45% | residual activity [6]: 87% (inactive) | residual activity [7]: 56% | residual activity [17]: 7% | residual activity [18]: 1% | residual activity [8]: 93% | residual activity [1]: 95% | residual activity [10]: 55% | residual activity [11]: 68% | residual activity [12]: 23% | residual activity [19]: 86%

O=[N+]([O-])/C=C/c1ccc2c(c1)OCO2
residual activity [13]: 102% | residual activity [14]: 92% | residual activity [2]: 111% | residual activity [3]: 91% | residual activity [15]: 101% (inactive) | residual activity [16]: 91% | residual activity [4]: 109% (inactive) | residual activity [5]: 88% | residual activity [6]: 88% (inactive) | residual activity [7]: 94% | residual activity [17]: 118% | residual activity [18]: 98% | residual activity [8]: 111% | residual activity [1]: 127% | residual activity [9]: 96% | residual activity [10]: 128% | residual activity [11]: 87% | residual activity [12]: 101% | residual activity [20]: 113% | residual activity [19]: 99%

O=c1cc(N2CCNCC2)oc2c(-c3ccccc3)cccc12
residual activity [1]: 99%

COc1ccc2c(c1)/C(=C/c1cnc[nH]1)C(=O)N2
residual activity [13]: 81% | residual activity [14]: 23% | residual activity [2]: 80% | residual activity [3]: 23% | residual activity [16]: 66% | residual activity [7]: 96% | residual activity [17]: 96% | residual activity [18]: 19% | residual activity [11]: 75% | residual activity [12]: 74%

NC(=O)Nc1sc(-c2ccc(F)cc2)cc1C(N)=O
residual activity [1]: 107%

COc1ccc2c(c[n+](C)c3c4cc5c(cc4ccc23)OCO5)c1OC
residual activity [14]: 94% | residual activity [3]: 96% | residual activity [15]: 110% (inactive) | residual activity [16]: 91% | residual activity [5]: 76% | residual activity [7]: 84% | residual activity [18]: 84% | residual activity [8]: 119% | residual activity [1]: 95% | residual activity [9]: 94% | residual activity [20]: 123% | residual activity [19]: 95%

Cc1nc(-c2ccccc2)c(-c2ccncc2)o1
residual activity [1]: 135%

O=C1Nc2ccc(Cl)cc2/C1=C/c1cc(Cl)c(O)c(Cl)c1
residual activity [1]: 100%

COc1ccc(OC)c2c(=S)c3ccccc3[nH]c12
residual activity [1]: 88%

COc1cc2ncnc(Nc3ccc(OCc4ccccc4)cc3)c2cc1OC
residual activity [13]: 102% | residual activity [14]: 93% | residual activity [2]: 104% | residual activity [3]: 69% | residual activity [15]: 112% (inactive) | residual activity [16]: 97% | residual activity [4]: 93% (inactive) | residual activity [5]: 55% | residual activity [6]: 95% (inactive) | residual activity [7]: 64% | residual activity [17]: 64% | residual activity [18]: 39% | residual activity [8]: 112% | residual activity [1]: 107% | residual activity [9]: 86% | residual activity [10]: 104% | residual activity [11]: 86% | residual activity [12]: 96% | residual activity [20]: 98% | residual activity [19]: 29%

CN(C)CCCn1cc(C2=C(c3c[nH]c4ccccc34)C(=O)NC2=O)c2ccccc21
residual activity [1]: 118%

N#C/C(=C(\N)Sc1ccc(N)cc1)c1ccccc1C(F)(F)F
residual activity [1]: 101%

COC(=O)[C@@]1(O)C[C@H]2O[C@]1(C)n1c3ccccc3c3c4c(c5c6ccccc6n2c5c31)C(=O)NC4
residual activity [13]: 7% | residual activity [14]: 0% | residual activity [2]: 0% | residual activity [3]: 1% | residual activity [15]: 100% (inactive) | residual activity [16]: 101% | residual activity [4]: 63% (inactive) | residual activity [5]: 12% | residual activity [6]: 70% (inactive) | residual activity [7]: 8% | residual activity [17]: 11% | residual activity [18]: 1% | residual activity [8]: 16% | residual activity [1]: 2% | residual activity [9]: 12% | residual activity [10]: 2% | residual activity [11]: 78% | residual activity [12]: 69% | residual activity [20]: 76% | residual activity [19]: 20%

CC(C)(C)c1cc(C=C(C#N)C#N)cc(Br)c1O
residual activity [13]: 113% | residual activity [14]: 112% | residual activity [2]: 110% | residual activity [3]: 99% | residual activity [15]: 101% (inactive) | residual activity [16]: 105% | residual activity [4]: 114% (inactive) | residual activity [5]: 114% | residual activity [6]: 111% (inactive) | residual activity [7]: 105% | residual activity [11]: 99% | residual activity [12]: 70% | residual activity [20]: 113% | residual activity [19]: 102%

O=C1c2ccccc2-c2nc3nnnn3nc21
residual activity [13]: 110% | residual activity [14]: 103% | residual activity [15]: 116% (inactive) | residual activity [16]: 102% | residual activity [6]: 115% (inactive) | residual activity [7]: 103% | residual activity [8]: 111% | residual activity [1]: 120% | residual activity [10]: 114% | residual activity [12]: 101%

CN[C@@H]1C[C@H]2O[C@@](C)([C@@H]1OC)n1c3ccccc3c3c4c(c5c6ccccc6n2c5c31)C(=O)NC4
residual activity [13]: 2% | residual activity [14]: 0% | residual activity [15]: 108% (inactive) | residual activity [16]: 90% | residual activity [4]: 92% (inactive) | residual activity [5]: 30% | residual activity [6]: 88% (inactive) | residual activity [11]: 109% | residual activity [12]: 99%

Oc1ccc(Nc2nc(-c3ccc(Cl)cc3)cs2)cc1
residual activity [1]: 130%

O=c1cc(-c2cccc3c2Sc2ccccc2S3)oc(N2CCOCC2)c1
residual activity [1]: 85%

O=C1NC(=O)/C(=C/c2ccc3c(c2)OC(F)(F)O3)S1
residual activity [1]: 102%

NC(=O)c1ccc2[nH]c(-c3ccc(Oc4ccc(Cl)cc4)cc3)nc2c1
residual activity [1]: 96%

C[S+]([O-])c1ccc(-c2nc(-c3ccc(F)cc3)c(-c3ccncc3)[nH]2)cc1 (configuration not stated)
residual activity [13]: 120% | residual activity [14]: 101% | residual activity [2]: 104% | residual activity [3]: 104% | residual activity [15]: 114% (inactive) | residual activity [16]: 96% | residual activity [4]: 117% (inactive) | residual activity [5]: 101% | residual activity [6]: 110% (inactive) | residual activity [7]: 100% | residual activity [18]: 45% | residual activity [8]: 124% | residual activity [1]: 130% | residual activity [9]: 98% | residual activity [10]: 100% | residual activity [11]: 17% | residual activity [12]: 3% | residual activity [20]: 119% | residual activity [19]: 102%
